From PubChem BioAssay AID1159580 (chemical genetic matrix, 2015)
About 2,000 (36%) of roughly 5,500 compounds were called active. Another 18% or so got no clear call; they are omitted. Rule as the data show it: active = normalized growth mostly below about 0.91 (no sharp cut-off); inconclusive = no clear call, values can overlap the other calls; inactive = mostly above about 0.92. The list shows a part of the results.

Experiment: chemical genetic growth profiling, strain panel (AID 1159580);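 also: tested at 20 µM; growth read once vehicle control cultures reached saturation at 30 °C; 1 = growth at the plate median or of vehicle wells; lower values mean less growth of the strain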
Conditions: growth OD

Measured: normalized growth

Cn1c(=O)c2c(ncn2CCCl)n(C)c1=O
inactive: S. cerevisiae deletion strains, locus YAL013W, strain DEP1, stronger effect = lower value 1 | S. cerevisiae deletion strains, locus YBR021W, strain FUR4, stronger effect = lower value 0.995 | S. cerevisiae deletion strains, locus YBR229C, strain ROT2, stronger effect = lower value 0.997 | S. cerevisiae deletion strains, locus YCL029C, strain bik1, stronger effect = lower value 1.03 | S. cerevisiae deletion strains, locus YDL035C, strain GPR1, stronger effect = lower value 1 | S. cerevisiae deletion strains, locus YDL074C, strain BRE1, stronger effect = lower value 0.999 | S. cerevisiae deletion strains, locus YDL101C, strain DUN1, stronger effect = lower value 1.01 | S. cerevisiae deletion strains, locus YDL134C, strain PPH21, stronger effect = lower value 1 | S. cerevisiae deletion strains, locus YDL185W, strain tfp1, stronger effect = lower value 1.01 | S. cerevisiae deletion strains, locus YDL192W, strain arf1, stronger effect = lower value 1.02 | S. cerevisiae deletion strains, locus YDR101C, strain arx1, stronger effect = lower value 0.995 | S. cerevisiae deletion strains, locus YDR150W, strain NUM1, stronger effect = lower value 0.998 | S. cerevisiae deletion strains, locus YDR162C, strain NBP2, stronger effect = lower value 1 | S. cerevisiae deletion strains, locus YDR318W, strain mcm21, stronger effect = lower value 1.02 | S. cerevisiae deletion strains, locus YDR388W, stronger effect = lower value 1.01 | S. cerevisiae deletion strains, locus YDR502C, strain sam2, stronger effect = lower value 1.02 | S. cerevisiae deletion strains, locus YEL061C, strain CIN8, stronger effect = lower value 0.998 | S. cerevisiae deletion strains, locus YER110C, stronger effect = lower value 1.02 | S. cerevisiae deletion strains, locus YER155C, strain BEM2, stronger effect = lower value 0.997 | S. cerevisiae deletion strains, locus YER167W, strain BCK2, stronger effect = lower value 1.01 | S. cerevisiae deletion strains, locus YGL078C, strain dbp3, stronger effect = lower value 1.02 | S. cerevisiae deletion strains, locus YGL086W, strain mad1, stronger effect = lower value 1.01 | S. cerevisiae deletion strains, locus YGL248W, strain PDE1, stronger effect = lower value 1 | S. cerevisiae deletion strains, locus YGR078C, strain PAC10, stronger effect = lower value 0.975 | S. cerevisiae deletion strains, locus YGR135W, strain pre9, stronger effect = lower value 0.995 | S. cerevisiae deletion strains, locus YGR229C, strain SMI1, stronger effect = lower value 0.987 | S. cerevisiae deletion strains, locus YGR252W, strain gcn5, stronger effect = lower value 1.03 | S. cerevisiae deletion strains, locus YHR030C, strain SLT2, stronger effect = lower value 1 | S. cerevisiae deletion strains, locus YHR079C, strain IRE1 (second series), stronger effect = lower value 1.02 | S. cerevisiae deletion strains, locus YHR094C, strain hxt1, stronger effect = lower value 1.01 | S. cerevisiae deletion strains, locus YHR129C, strain ARP1, stronger effect = lower value 1 | S. cerevisiae deletion strains, locus YHR200W, strain rpn10, stronger effect = lower value 1.03 | S. cerevisiae deletion strains, locus YIL066C, strain RNR3, stronger effect = lower value 1.02 | S. cerevisiae deletion strains, locus YIL073C, strain SPO22, stronger effect = lower value 1.08 | S. cerevisiae deletion strains, locus YIL125W, strain kgd1, stronger effect = lower value 1.02 | S. cerevisiae deletion strains, locus YIR030C, strain dcg1, stronger effect = lower value 1.03 | S. cerevisiae deletion strains, locus YJL095W, strain BCK1, stronger effect = lower value 0.992 | S. cerevisiae deletion strains, locus YJL134W, strain LCB3, stronger effect = lower value 1.01 | S. cerevisiae deletion strains, locus YJL168C, strain set2, stronger effect = lower value 1.02 | S. cerevisiae deletion strains, locus YJL187C, strain SWE1 (second series), stronger effect = lower value 1 | S. cerevisiae deletion strains, locus YJR043C, strain POL32, stronger effect = lower value 0.998 | S. cerevisiae deletion strains, locus YJR075W, strain HOC1, stronger effect = lower value 0.987 | S. cerevisiae deletion strains, locus YKL009W, strain mrt4, stronger effect = lower value 1.03 | S. cerevisiae deletion strains, locus YKL068W, stronger effect = lower value 1.02 | S. cerevisiae deletion strains, locus YKL085W, strain MDH1 (second series), stronger effect = lower value 1.01 | S. cerevisiae deletion strains, locus YKL085W, strain MDH1, stronger effect = lower value 1.01 | S. cerevisiae deletion strains, locus YKL190W, strain CNB1, stronger effect = lower value 1 | S. cerevisiae deletion strains, locus YKR001C, strain vps1, stronger effect = lower value 1.01 | S. cerevisiae deletion strains, locus YLR039C, strain RIC1, stronger effect = lower value 1.04 | S. cerevisiae deletion strains, locus YLR058C, strain SHM2, stronger effect = lower value 1.01 | S. cerevisiae deletion strains, locus YLR102C, strain apc9, stronger effect = lower value 1.03 | S. cerevisiae deletion strains, locus YLR262C, strain YPT6, stronger effect = lower value 1.05 | S. cerevisiae deletion strains, locus YLR268W, strain sec22, stronger effect = lower value 0.994 | S. cerevisiae deletion strains, locus YLR330W, strain CHS5, stronger effect = lower value 1.01 | S. cerevisiae deletion strains, locus YLR342W, strain FKS1 (second series), stronger effect = lower value 1.01 | S. cerevisiae deletion strains, locus YLR371W, strain rom2, stronger effect = lower value 1.03 | S. cerevisiae deletion strains, locus YLR418C, strain cdc73, stronger effect = lower value 0.992 | S. cerevisiae deletion strains, locus YML016C, strain PPZ1, stronger effect = lower value 1 | S. cerevisiae deletion strains, locus YML032C, strain rad52, stronger effect = lower value 1.03 | S. cerevisiae deletion strains, locus YML124C, strain tub3, stronger effect = lower value 1.02 | S. cerevisiae deletion strains, locus YMR078C, strain ctf18, stronger effect = lower value 1.02 | S. cerevisiae deletion strains, locus YMR223W, strain ubp8, stronger effect = lower value 1.04 | S. cerevisiae deletion strains, locus YMR263W, strain SAP30, stronger effect = lower value 0.995 | S. cerevisiae deletion strains, locus YMR307W, strain GAS1, stronger effect = lower value 0.996 | S. cerevisiae deletion strains, locus YNL067W, strain RPL9B, stronger effect = lower value 1.01 | S. cerevisiae deletion strains, locus YNL128W, strain TEP1, stronger effect = lower value 0.999 | S. cerevisiae deletion strains, locus YNL153C, strain GIM3, stronger effect = lower value 0.988 | S. cerevisiae deletion strains, locus YNL233W, strain BNI4, stronger effect = lower value 0.994 | S. cerevisiae deletion strains, locus YNL250W, strain rad50, stronger effect = lower value 1.04 | S. cerevisiae deletion strains, locus YNL271C, strain bni1, stronger effect = lower value 1.02 | S. cerevisiae deletion strains, locus YNL298W, strain CLA4, stronger effect = lower value 1.03 | S. cerevisiae deletion strains, locus YNL307C, strain MCK1, stronger effect = lower value 1.03 | S. cerevisiae deletion strains, locus YNL322C, strain KRE1, stronger effect = lower value 1 | S. cerevisiae deletion strains, locus YNR052C, strain pop2, stronger effect = lower value 1.04 | S. cerevisiae deletion strains, locus YOL006C, strain TOP1, stronger effect = lower value 1.03 | S. cerevisiae deletion strains, locus YOL012C, strain htz1 0.951 | S. cerevisiae deletion strains, locus YOL147C, strain pex11, stronger effect = lower value 1.01 | S. cerevisiae deletion strains, locus YOR061W, strain CKA2, stronger effect = lower value 1.01 | S. cerevisiae deletion strains, locus YOR069W, strain VPS5, stronger effect = lower value 1 | S. cerevisiae deletion strains, locus YOR136W, strain idh2, stronger effect = lower value 1.02 | S. cerevisiae deletion strains, locus YOR144C, strain elg1, stronger effect = lower value 1.01 | S. cerevisiae deletion strains, locus YOR184W, strain ser1, stronger effect = lower value 1.03 | S. cerevisiae deletion strains, locus YOR316C, strain cot1, stronger effect = lower value 1.02 | S. cerevisiae deletion strains, locus YPL055C, strain LGE1, stronger effect = lower value 0.999 | S. cerevisiae deletion strains, locus YPL241C, strain CIN2, stronger effect = lower value 1 | S. cerevisiae deletion strains, locus YPR119W, strain clb2, stronger effect = lower value 1.01 | S. cerevisiae deletion strains, locus YPR141C, strain kar3, stronger effect = lower value 1.02 | S. cerevisiae deletion strains, locus YPR163C, strain tif3, stronger effect = lower value 1.01 | S. cerevisiae deletion strains, locus YPR167C, strain met16, stronger effect = lower value 1.02 | S. cerevisiae deletion strains, strain wtn01, stronger effect = lower value 0.997 | S. cerevisiae strains, strain wild type, stronger effect = lower value 1
